These results are taken from ChEMBL document CHEMBL3988442, “University of Dundee, Small-Polar-MMV Screening Library” (2021).

Molecules are shown by their SMILES. Screen size: about 48,000 compounds; about 13,000 (27%) showed an effect of 50% or more. The list shows a part of the results.

This test relates to Wolbachia pipientis. Nature of the test: Anti-Wolbachia Cell-Based Screen. In kind it is functional. Further details: scale not given: in the data most compounds retested in dose-response had high values. The following applies: 5 µM.
In the case of `Cc1noc(NCc2cc(F)ccc2F)n1`, the “Percent Effect” value was determined as 5.671%. With `OC[C@@H]1CCCN1c1ccc(-c2nc(COc3ccccc3)no2)cn1` the figure was -5.727%. With `CCn1cc(CN(C)S(=O)(=O)N2CCCC2c2ccco2)cn1` (configuration not stated) the figure was -4.974%. With `CN1CC(C(=O)NCCc2ccc3c(c2)OCO3)CC1=O` (configuration not stated) the figure was 94.15%; with `CC(C)c1nc2cc(NC(=O)Cn3ccc(=O)[nH]c3=O)ccc2o1`, -1.465%. In the case of `Cl.Cl.O=C(NCc1cncc2c1CCN(Cc1ccc(F)cc1)C2)C1CC1`, the “Percent Effect” value came to -3.295%.

Consider `Cc1noc(CS(=O)(=O)c2cc(F)ccc2F)n1`, for which the “Percent Effect” value is 2.12%.

Regarding `Cc1ncccc1O[C@H]1CCN(C(=O)Cc2cccs2)CC[C@@H]1O`, the “Percent Effect” value is listed as 6.577%. With `CC(C)CCN1CCc2[nH]nc(C(=O)N3CCCC3C)c2C1.O=C(O)C(F)(F)F` (configuration not stated) the figure was -10.1%.

Consider `COCC1c2nnn(C)c2CCN1C(=O)COc1ccccc1OC` (configuration not stated), for which the “Percent Effect” value came to 111.7%. With `CN(C)CCOCC1CN(Cc2ccncc2)Cc2nnn(C)c21.O=C(O)C(F)(F)F.O=C(O)C(F)(F)F.O=C(O)C(F)(F)F` (configuration not stated) the figure was 96.02%. With `CC(C)n1ccnc1C1CCCN(c2cc(C(=O)NC3CC3)ccn2)C1` (configuration not stated) the figure was 11.95%; with `Cc1cc(C)n(C(=O)Cn2nc(C)c(I)c2C)n1`, 66.77%; with `CCc1ncnc(N(C)CC2CCCCO2)c1F` (configuration not stated), 6.222%. With `Cc1occc1C(=O)N1CCC(C(O)c2ccc(F)cc2)CC1` (configuration not stated) the figure was -2.674%; with `COc1ccc(NC(=O)C(C)(C)C)cc1OCc1cccnc1`, -1.901%.

Regarding `CCN(CC1CCOC1)C(=O)c1ccc(N2CCOCC2)c(F)c1` (configuration not stated), the “Percent Effect” value was determined as 110.6%.

For `CC(=O)Nc1nc(CN2CCCC2Cn2cncn2)cs1` (configuration not stated), the “Percent Effect” value is -0.3919%. Regarding `Cc1ncc(C)c(N2Cc3cnn(Cc4ccc(F)cc4)c3C2)n1`, the “Percent Effect” value is 15.3%.

Take `CC(O)CN1CCN(C(=O)CN(C)c2ccc(Cl)cn2)CC1` (configuration not stated): the “Percent Effect” value was -12.66%. With `Cc1cc(CN2CCC3(CC2)COC(COCC2CC2)C3)no1.O=C(O)C(F)(F)F` (configuration not stated) the figure was 95.48%; with `CC(C)N1[C@H](Cn2cccn2)C[C@@H]2CN(Cc3ccoc3)CC[C@@H]21.O=C(O)C(F)(F)F.O=C(O)C(F)(F)F.O=C(O)C(F)(F)F`, -17.46%; with `Cc1ccc(N2CCC3(CN(Cc4cccs4)CCC3(F)F)C2)nn1.O=C(O)C(F)(F)F` (configuration not stated), 80.15%. With `COCCN(CCOC)C(=O)c1ccc(Cn2nc(C)cc2C)cc1` the figure was -2.502%. With `C=C(C)Cn1nnc(C2(NC(=O)c3ccccc3)CCCC2)n1` the figure was -0.5972%. In the case of `CCOc1cc(NC(=O)N(C)Cc2ncnn2C)ccc1C`, the “Percent Effect” value is -12.81%. On to `Cc1ncccc1OC1(C(=O)NCCCN2CCOCC2)CCNCC1`, for which the “Percent Effect” value was determined as -8.588%. For `Cn1ncc(C2CC(=O)NCc3nc4ccccn4c32)c1C1CC1` (configuration not stated), the “Percent Effect” value is recorded as 1.817%. Consider `CN(C)C(C(=O)N1CC(Oc2ccccc2F)C1)c1ccccc1F` (configuration not stated), for which the “Percent Effect” value is listed as -4.147%. With `CS(=O)(=O)N1CCCC(Cc2cncc(-c3ccccc3C(=O)O)n2)C1` (configuration not stated) the figure was 106.5%; with `CN(C)C(=O)Cc1ccccc1NCc1noc(-c2ccccc2)n1`, 11.76%.

With `Cc1ccc(C2CN(C(=O)c3c(C)cc(C)[nH]c3=O)CCO2)c(C)c1` (configuration not stated), the “Percent Effect” value is reported as 7.803%. With `COCCN1CCN(CC(=O)N(C)Cc2ccc(F)cc2)CC1C` (configuration not stated) the figure was 0.8723%.

Turning to `CCN(CC)C(=O)c1nnn(Cc2ccccc2)c1OC`, the “Percent Effect” value turned out to be 4.418%. With `CN(C)c1nc2c(c(=O)[nH]1)CCN(C(=O)c1cccc3nccnc13)C2` the figure was 3.463%. With `N#Cc1ccnc(NCc2cc3n(n2)CCCN(C(=O)C2CCC2)C3)c1` the figure was 115.4%; with `OCCO[C@H]1C[C@@H](O)C12CCN(Cc1nc(C(F)(F)F)no1)CC2`, 99.64%; with `CN(CCCOc1ccccc1)Cc1nccn1C`, -7.331%. With `Cc1cnn(CC2CCCCN2C(=O)c2ccnc(N(C)C)c2)c1` (configuration not stated) the figure was -6.114%; with `Cc1cc2c(=O)n3c(nc2s1)CCN(Cc1[nH]cnc1C)CC3.Cl`, 117%; with `CCOc1cc(N2CCN(C(=O)c3ccc(OC)cc3)CC2)nc(C)n1`, 6.189%. Take `O=C(O)C1(Oc2ccc(Cl)cc2)CCN(C2CCOCC2)CC1`: the “Percent Effect” value was 109.8%. Consider `CC(C)N(C)Cc1ncn2c1CN(S(=O)(=O)c1cccs1)CCC2.O=C(O)C(F)(F)F`, for which the “Percent Effect” value was found to be 2.779%. On to `CC(C)CN1CCCn2nc(CNC(=O)OCc3ccccc3)cc2C1`, for which the “Percent Effect” value was determined as 17.53%. With `CC(NC(=O)CCOc1ccccc1Cl)c1nnc2n1CCC2` (configuration not stated), the “Percent Effect” value is recorded as 1.83%. With `CCS(=O)(=O)c1ccc2c(c1)OCCCO2` the figure was -4.006%. With `CC1CCN(Cc2cc(=O)[nH]c(=O)[nH]2)CC1` the figure was -40.44%; with `CC(N(C)Cc1nc2c(cnn2C)c(=O)[nH]1)C(C)(C)C` (configuration not stated), 1.899%; with `Cc1nc(NC(=O)c2nn(-c3ccc(F)cc3C)cc2O)n[nH]1`, 158.1%.

On to `COCC1CN(c2ccc(Cl)cc2C#N)CCO1` (configuration not stated), for which the “Percent Effect” value was -47.15%. With `Cc1nc(C)n(CC2CCCCN2CCS(C)(=O)=O)n1` (configuration not stated) the figure was -3.909%. Regarding `O=C(NCc1ccccc1)N1Cc2nc(COCC3CC3)oc2C1`, the “Percent Effect” value was determined as 6.767%. With `CCc1noc(CN2CCN(c3nccs3)CC2)n1` the figure was 91.95%. With `Cc1nc2oc(C(=O)N3CCOCC3)c(N)c2c2c1CCCC2` the figure was 117.9%; with `CNC(=O)C1CCCCN1C(=O)c1csc(-c2ccc(C)o2)n1` (configuration not stated), -2.315%; with `CN(Cc1cccc(C(=O)Nc2ccnn2C)c1)CC1(C)COC1`, 30.85%.

As for `CCOC(=O)c1coc(N2CCC(C(C)N3CCCC3)CC2)n1` (configuration not stated), the “Percent Effect” value is listed as 0%. With `Cc1ccc(CN2CCCn3cnc(COCC4CC4)c3C2)o1.O=C(O)C(F)(F)F` the figure was 8.584%. With `CC(NC(=O)Nc1ccccc1CN1CCOCC1)c1nccs1` (configuration not stated) the figure was 15.83%.

For `Cc1cccc(N2CC3(CCN(S(=O)(=O)c4ccccc4)C3)CC2=O)c1` (configuration not stated), the “Percent Effect” value is reported as -6.441%. For the compound `COc1cccc(S(=O)(=O)NC(=O)COC2CCCCC2)c1`, the “Percent Effect” value is recorded as 79.48%.

Regarding `OCc1c(Cl)ncn1-c1ccc(F)cc1`, the “Percent Effect” value was 124.8%. With `Cc1ccc(C(=O)N2CC[C@H]3O[C@@H](c4noc(C)n4)C[C@H]3C2)o1` the figure was 6.095%. In the case of `Cc1ccsc1C1CCCCCN1Cc1cn(C)nc1C` (configuration not stated), the “Percent Effect” value was 87.45%. With `CCOc1ccc(CNC(=O)N(C)Cc2ncnn2C)cc1C` the figure was 11.45%; with `Cc1noc(C)c1CNCC1CCCN1c1cccnn1` (configuration not stated), 5.268%. With `O=C(c1ccc(O)nc1)N1CCC(Nc2cccnn2)CC1` the figure was 95.42%. With `CC1CN(C(=O)c2cscn2)c2ccccc2S1` (configuration not stated) the figure was -14.12%; with `Cn1cncc1-c1nnc([C@H]2CCN(Cc3ccc(CO)o3)C2)o1`, -1.062%; with `Cc1cc(C)cc(CN2C[C@@H]3OCCN(S(=O)(=O)N(C)C)[C@@H]3C2)c1`, -1.729%. In the case of `O=C(CN1CC(n2cccn2)C1)NCCCN1CCCC1=O`, the “Percent Effect” value worked out at 95.99%. On to `CCc1cc(O)n2nc(C3CCN(C(=O)c4ccccn4)CC3)cc2n1`, for which the “Percent Effect” value was 117.9%. With `CC(=O)c1ccc(C(=O)NCc2ccnc(N(C)C)n2)cc1` the figure was -2.815%. With `Brc1ccc(C2(NCc3noc(C4CC4)n3)CCC2)cc1` the figure was 4.263%; with `Cn1cc(-c2csc(N3CCOCC3)n2)cn1`, -6.106%; with `CNC(=O)Cc1ccccc1NC(=O)N[C@H]1c2ccccc2C[C@H]1O`, 73.79%. With `COc1cccc2c1OCC(C(=O)N(Cc1ccncc1)CC(C)C)C2` (configuration not stated) the figure was -1.678%.

For the compound `COc1cccc(-c2ncc(CN3CC[C@H](CO)[C@@H](O)C3)s2)c1`, the “Percent Effect” value is listed as 10.62%. With `CCC(NS(C)(=O)=O)c1ccccc1C` (configuration not stated) the figure was -2.544%; with `CC1(C)OCC2(CO1)CN(C(=O)c1ccccc1Br)C2`, -7.61%; with `CN(Cc1cncnc1)[C@@H]1CN(C(=O)C2CC2)[C@@H]2CCCO[C@H]12.O=C(O)C(F)(F)F`, 103.9%. With `CC(C)c1nnc(NC(=O)NCc2cccnc2NCCN(C)C)s1` the figure was -11.78%; with `CCOc1cc(CNC(C)c2ccc(F)cc2)ccn1` (configuration not stated), -5.561%; with `CCS(=O)(=O)N1CCC(c2nnc(CN3CCCC3)n2C2CC2)CC1`, -2.411%. With `CCc1nc(C2CCCN2C(=O)c2nc(C)n3ccccc23)no1` (configuration not stated) the figure was -3.852%.

In the case of `O=C(NC1CC1)[C@H]1CC[C@@H]2[C@@H](CCN2Cc2ccsc2)O1`, the “Percent Effect” value is recorded as -0.273%. As for `COC(=O)c1ccc2nc(CO[C@H]3CN(CC4CC4)C[C@H]3F)[nH]c2c1`, the “Percent Effect” value is on record as 5.552%.

For `CC(C)Oc1ccc(C(=O)N2CCCC2c2cnn(C)c2)cn1` (configuration not stated), the “Percent Effect” value came out at 97.67%. With `CC(C)c1noc(CNc2ccccc2CC(=O)N(C)C)n1` the figure was 6.812%; with `CS(=O)(=O)CCC(=O)NC(c1ccc(F)cc1)C(F)(F)F` (configuration not stated), -10.12%; with `Cc1ccc(NC2CCN(C(=O)c3cccc(F)c3F)CC2)nn1`, -1.212%. With `Cc1nn(C)cc1C(=O)N1CCCC(c2nccn2Cc2cscn2)C1` (configuration not stated) the figure was 27.14%; with `COCCC(=O)N1CCC(Nc2ncc(Cl)cn2)CC1`, -4.765%. With `NC(=O)c1ccc(N2CCCCC2)c(NC(=O)c2ccc(F)cc2Cl)c1` the figure was -3.289%. As to `O=C(CO)N1CCc2onc(Cn3cccn3)c2C1`, the “Percent Effect” value is on record as 6.984%. For the compound `CCOCC1CC2(CCN(Cc3ccccn3)CC2)CO1` (configuration not stated), the “Percent Effect” value is -6.984%. With `CCc1nnc(CSc2ccccn2)o1` the figure was -8.933%.
